Drawing on article PMC12864922, “TDP-43 directly inhibits mRNA accumulation in neurites through modulation of mRNA stability”, this text covers binding signal for 13 molecules.

To fix the notation:
B1: ENSMUSG00000029028.98|Lrrc47 (ssRNA)
RNA: GGGAGUUCUACAGUCCGACGAUCGCUUCGAUAUCCGCAUGCUAUGUGGGUGUGCUGUAGAUUCUGUGUAACUGGUUCUUUGCUGUUUCUCUGGGUGUUUUAAGGUGUCUGCUUUUGUCCAGGUGACUGUGGUAAUGUGAGUUUGCAUCAUCAUCAUAGCUCCAAUGUGACUCUCCUGUCUCCUGUCCUCAUGGAUCACUCAGUAACUGCUGGGGAUGUUCUGAAUCAUGUGGCCUGUGGCCGUGCUGGAGAGUCAGGUUGAACGCAGGCAUUCUAUUGAACAGUAUUUAUUUUUCUACAACAUCUCUUGCGGUCGCACUAGUGUGGAAUUCUCGGGUGUCAAGG
B2: ENSMUSG00000090935.301|Synj2bp|248:252 (ssRNA)
RNA: GGGAGUUCUACAGUCCGACGAUCGCUUCGAUAUCCGCAUGCUAGCCUUAGUUGCUAUUUUACAGUACUGUUAAAGGAUCCAUUGGCAUGGGAUGGGAAGCAGCAGGGCCCAAUCAACCAUCAAGACAUCUGAAAAAGAUCAUGUCUCAAGGUGGCACUUGAGCCUUCAAAACUGCUUAACAAUUCUCAGUUUCUAGUGUCAGACAAAAAGCCUAAGGGAAGGAACUGCCCUCCUGGUAGGAUGGACCUGAAUCAGCCUGCUUCUGACUGAGUUAGGAUGAGAAGGCAUUGCAUACGGUUUUCUCUCUUGCGGUCGCACUAGUGUGGAAUUCUCGGGUGUCAAGG
B3: ENSMUSG00000032194.203|Kank2 (ssRNA)
RNA: GGGAGUUCUACAGUCCGACGAUCGCUUCGAUAUCCGCAUGCUACUGCACCUUUCUCUAACUGGGGUUCCUUUCUGGCCCCAGGAUCUCAGUGUGGUUCGUGGGGGGAUUUUGUUGUUGUUUCUUUGUUUCUUUUCUUCAUAAAGAAGAAAAAGGAAACAACUUCUAGAUGUGCCUUGCGAUAGGGAGGACUUUGUCCUCUCAAGUCUCCCUGUCGUAUCCAGAUCACAGCUGAACCCACUGGGCCUUGGCGCCAAACCUCAGCAGGGCAGCAUUGAGACUCAUGGACUAAAGGAAAGUGUUCACUCUUGCGGUCGCACUAGUGUGGAAUUCUCGGGUGUCAAGG
B4: ENSMUSG00000043670.75|Diras1|97:102 (ssRNA)
RNA: GGGAGUUCUACAGUCCGACGAUCGCUUCGAUAUCCGCAUGCUAUUUGAUCCCUGUGGAUCUGAAAACAGGGACCUGGCUAAGGAACUGCUCAUCCCAGUCAGGCCCAGAGAGGUUACCUUGCCUCUCCAUCUCUGUCCCACACACCCCAGCCAUGCCCACUGUCCCUGUCCCUCACAUUCUAUCACUGUGACCUCUGGGGAGUGCCCAUUGACCUCAUCUUCCUUCACUAAUAUCUUAUUUCUUUCACCUGAUCCUGUCCUUUCCCCGUGACCUCUGACCUGUGGCCUUCCCUGGGUCCAGAACUCUUGCGGUCGCACUAGUGUGGAAUUCUCGGGUGUCAAGG
B5: ENSMUSG00000061578.22|Ksr2|4:9;112:122;211:217;222:226 (ssRNA)
RNA: GGGAGUUCUACAGUCCGACGAUCGCUUCGAUAUCCGCAUGCUAACCACACACAUGACGUCACAGAGGCUGUCCACACCUUCGACUUGUACCCCGUUACUCAGGCACGAUCAGGGACCACUCAACUAGGACCAAACUGGGCCAGAGAGGGUCCCAACACACCACACAAGGAGCCACAGACUGAGCACACCACCUCGGACUGUGGAGACCAAGACACAUGCCCAGUGGGCAGACUCAGACUCACACGCUGGACCACACACACCGCAACACACUACACAUGGACAGGGCCAACUGCUAUCCUUCUGCUCUUGCGGUCGCACUAGUGUGGAAUUCUCGGGUGUCAAGG
B6: ENSMUSG00000031028.295|Tub (ssRNA)
RNA: GGGAGUUCUACAGUCCGACGAUCGCUUCGAUAUCCGCAUGCUAUCCCAGGUUGGACACUCGACGAAAGGCACACCUGCUGCAGCAGGUUCUGACACACCUGAGCCAUACAUUGCCAUCAGAGAACCCUCAGCGAGGUAGCCUUUGUUUACAGUCUAGUUUCUAGAGGGCAGUAGGACUUCCAUGCUGGGGCUGGCCUAUCUCCUGAUGAAAGAUUACAGUGCCAUCUCCUUCCCAUAGUUCUGUGUCUGCCCUCCCUCCCUGACUUUAUAGGGAGAAAUCUCCUGACAUUAGAGGUGAUAGAACUCUUGCGGUCGCACUAGUGUGGAAUUCUCGGGUGUCAAGG
B7: ENSMUSG00000031028.549|Tub (ssRNA)
RNA: GGGAGUUCUACAGUCCGACGAUCGCUUCGAUAUCCGCAUGCUAAUAGAUGGACAGCCUGGUUUCCCUUCUCAGCAGUCCUGGCCUCCCCUUCUCUGUAUUCCUUGCCCCAGCUACGAUAUCCUCAUGGGAUUUCAGGAUGCCAGGUGCCAUCAAAGCAUGCUUUUUUGUGGUGCCUAGCACUGUGACUGGGGCCCAACUGCCCUGCAGAGUUGGGACCUUGCACUGCCCUAGACCCUGGCUUUAGAUCUGCUUCAGUCUCCAGAACAGGCUAUGGGAUAGAUUUUUCUUUCAGUUUAUGGCCACUCUUGCGGUCGCACUAGUGUGGAAUUCUCGGGUGUCAAGG
B8: ENSMUSG00000061578.336|Ksr2 (ssRNA)
RNA: GGGAGUUCUACAGUCCGACGAUCGCUUCGAUAUCCGCAUGCUAGGAGUGACCAGUCACCUGCCUCCCAGGGUUCUGCCUUGCCCUUAAGCUAGGGUCCUUCAAGCAUCCACAGACUUAGAGUGUGGUGGUAACAUGCUUGUAAUCCUGGCACUCUGGAGGCUGAGGCAGGAGGAUAACAAGUCUAGACUAUAUAUGAUUUCUGAGGGUCUGUUAGUGAAUAAGUACCUGGAUGACAUGGGACAAGUCCCAGCCUUCCCUGCUCCUGCGCUGCUCUUCCUCUUAUGGGAUAGGGUCUAGGUCAACUCUUGCGGUCGCACUAGUGUGGAAUUCUCGGGUGUCAAGG
B9: ENSMUSG00000061578.503|Ksr2 (ssRNA)
RNA: GGGAGUUCUACAGUCCGACGAUCGCUUCGAUAUCCGCAUGCUAGGGAUUAAAGGUGUGUACCACCAUUGCAAUCUUGAACUCUUGACCAAUAGAAAUCCUAGACUAGUGUUGCUAGGCAACUGACUGUAUUCAGGACACCCAGGGUGGGAGGUGGAUGGAGCUCUUGCCUAACACACACCAAGCCCCAAGUUCCAUCCCCAGUCCCACACAAACCAGAUAUGAUGGUGUGUGCCUAUGUCCCCCACACACGAGAGAGCUGGAGGCAGGAGGAUCAGAAGUUCAGGGCCAUCCUUAAUCAUACACUCUUGCGGUCGCACUAGUGUGGAAUUCUCGGGUGUCAAGG
B10: ENSMUSG00000031028.294|Tub|205:209 (ssRNA)
RNA: GGGAGUUCUACAGUCCGACGAUCGCUUCGAUAUCCGCAUGCUAUAGAUUUCCCAGGUUGGACACUCGACGAAAGGCACACCUGCUGCAGCAGGUUCUGACACACCUGAGCCAUACAUUGCCAUCAGAGAACCCUCAGCGAGGUAGCCUUUGUUUACAGUCUAGUUUCUAGAGGGCAGUAGGACUUCCAUGCUGGGGCUGGCCUAUCUCCUGAUGAAAGAUUACAGUGCCAUCUCCUUCCCAUAGUUCACACACUGCCCUCCCUCCCUGACUUUAUAGGGAGAAAUCUCCUGACAUUAGAGGUGCUCUUGCGGUCGCACUAGUGUGGAAUUCUCGGGUGUCAAGG
B11: ENSMUSG00000032194.156|Kank2|226:232 (ssRNA)
RNA: GGGAGUUCUACAGUCCGACGAUCGCUUCGAUAUCCGCAUGCUAAAAAAAGAAAAAAGGCCAUUCCGGAGUGACUCCCAGCAUCACAGCCCAGAACCUCCUCCUCAAAGGAGAGUAAACAGAGACUGUGAUACUGACCAAGUACAGGCGCUCGCUAUGAAGCCCAUAUGUUCCUGAUUAAGAGCUGGCUGGCCUCAGAGCACUCCCAGAACUAGCUUAAAGUGACAGGCUUUGCUGAAAUCCAAAGGGACAAAAGAGUAGUUUUAUGUUACACACAUUGUUUUUAAUGCCCUGGAGCUCCUGCUCUCUUGCGGUCGCACUAGUGUGGAAUUCUCGGGUGUCAAGG
B12: ENSMUSG00000061578.741|Ksr2 (ssRNA)
RNA: GGGAGUUCUACAGUCCGACGAUCGCUUCGAUAUCCGCAUGCUAUUUAAAUACCUGCUGCAGGCCUCCCAUCUCUGGCUCUUUGUUUCCACUCUGGCCCAAGUUUGAGUCUCCAUAUGGGCCCUUCCUGUCCUCAUGCCCUGCCUGUCUUCAUUCCACCCAUCCACCCUCCUAAGGAUUGGUCUUGUUCCGAGAGUGAUCCUGGUAACGCCAAGCCUCCCUCUGCCCCUGUGUUGGCUUCUGUGACGGACUACCACACACCAAGAGGUUUUUCACAGUGAAGAUGUAUGCUCUCACCAUCCUACCUCUUGCGGUCGCACUAGUGUGGAAUUCUCGGGUGUCAAGG
B13: ENSMUSG00000061578.701|Ksr2|49:53 (ssRNA)
RNA: GGGAGUUCUACAGUCCGACGAUCGCUUCGAUAUCCGCAUGCUAUACUCCCAGAUCUGGGGUGAUCUCUUGAGGUGCCUUCCUGUAGUCUCUACACACAUCUUCUUCUAAGACCACUAAUAACACCGCCUUUCUCCUUGAUCCGGGCCUCAGACCUCUUCAGAGAUUCUUUCUCUGAAUGUACGUGGGGGACUCCAACAGAUGUUGGGAGAAGACUCAAUAUGAGCAUACGGGGUCAUUGUUCAAUCCUGUAUCAAGACCUUGGAGUUGUCUAAGGCUGUGGGUUUUAAAUACCUGCUGCAGGCCUCUUGCGGUCGCACUAGUGUGGAAUUCUCGGGUGUCAAGG

Whole data set: some 9,900 sequences, median “r (bound/input frequency ratio)” near 0.7, cut for the highest 2% near 6.5. The full list was thinned out, with the highest values kept by preference.

Sequence of TDP-43 (Q13148 whole entry): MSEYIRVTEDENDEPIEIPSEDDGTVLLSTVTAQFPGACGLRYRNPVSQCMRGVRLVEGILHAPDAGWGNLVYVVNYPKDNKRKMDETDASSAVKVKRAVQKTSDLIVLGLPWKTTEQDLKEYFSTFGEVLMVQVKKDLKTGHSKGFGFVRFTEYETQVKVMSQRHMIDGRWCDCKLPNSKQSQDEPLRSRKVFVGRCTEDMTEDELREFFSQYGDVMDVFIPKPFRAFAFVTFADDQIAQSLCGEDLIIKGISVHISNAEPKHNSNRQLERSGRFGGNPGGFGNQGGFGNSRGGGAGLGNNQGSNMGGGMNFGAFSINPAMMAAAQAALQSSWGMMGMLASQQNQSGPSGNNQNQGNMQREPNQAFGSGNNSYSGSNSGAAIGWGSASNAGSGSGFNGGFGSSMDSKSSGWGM

The test addresses TDP-43 (Homo sapiens, UniProt Q13148 1-414). Put plainly: RNA Bind-n-Seq with designed 260-mer pool; 25 mM Tris-HCl, 150 mM KCl, 3 mM MgCl2, BSA (printed 500 mg/mL), 20 units/mL SUPERase IN; pH not stated; 500 nM RNA pool, 1 h, 4 C; TDP-43 5, 50, 500 nM; high values mean tight binding. The settings on record: protein: recombinant; tags: SBP (GST cleaved off with PreScission; pGEX-GST-SBP). The essentials: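 In 25 mM Tris-HCl, 150 mM KCl, 3 mM MgCl2, BSA and SUPERase IN, 500 nM of an in vitro-transcribed 260-nt 3′ UTR oligo pool was incubated for 1 h at 4 °C with SBP-tagged TDP-43 (5, 50 or 500 nM) captured on streptavidin beads. RNA remaining after washes was biotin-eluted, reverse transcribed, PCR-amplified and sequenced. Binding, R, is the bound-sample abundance of each oligo, normalized to mapped reads, divided by its abundance in input. Each duplicate used a separate, independent protein batch.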
In the case of B1, the binding signal was 1.29 R (bound/input frequency ratio). The result for B2 reads 0.248 R (bound/input frequency ratio).

Take B3: the binding signal is 0.26 R (bound/input frequency ratio).

In the case of B4, the binding signal is 2.78 R (bound/input frequency ratio). For B5, the binding signal is 1.84 R (bound/input frequency ratio). The result for B6 reads 0.563 R (bound/input frequency ratio).

In the case of B7, the binding signal is 0.419 R (bound/input frequency ratio). Take B8: the binding signal was 0.934 R (bound/input frequency ratio). In the case of B9 it was 1.74 R (bound/input frequency ratio). As to B10, the binding signal is 0.471 R (bound/input frequency ratio). The result for B11 reads 0.257 R (bound/input frequency ratio). Regarding B12, the binding signal is 2.01 R (bound/input frequency ratio). In the case of B13 it was 0.26 R (bound/input frequency ratio).
